Test results as given in PubChem BioAssay.
Active and inactive are the calls of the source. Unless noted, the rule behind the calls is not given here.

Experiments:
[1] = compounds altering circadian rhythm period length – cell-based, LOPAC library, luminescence reporter (AID 2774); details: circadian reporter cells, at 7 µM, actives lie on both sides;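 note: values are relative to mean of DMSO wells on each plate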
[2] = tested on: Hepatitis C virus NS3 helicase; test: blockers of NS3h binding to ssDNA – biochemical, fluorescence polarization, LOPAC1280 library, primary screen (AID 687035; in the data active = inhibition above about 37%); details: Purified HCV NS3 helicase, Cy5-dT15 ssDNA binding fluorescence polarization; stronger effect = higher value; concentration not given here
[3] = compounds altering Cy5-DNA-NS3h complex signal – biochemical, LOPAC1280, artefact control for HCV NS3 helicase inhibitor project (AID 687037); details: Cy5-DNA-NS3h complex fluorescence interference counterscreen
[4] = viability loss with induced miR-34 in A549 – imaging, A549 dox-inducible miR-34, nuclei and caspase counts, primary screen (AID 1347080;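 active = compounds whose cell count with miR-34 switched on is under 0.7 times the count with it off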); details: A549 miR-34 inducible, Hoechst nuclei count, 48 h
[5] = blockers of cellular phospholipid synthesis – cell-based, LOPAC library, screen 4, primary screen (AID 1347384); details: animal cells, phospholipid biosynthesis inhibition screen; at 10 µM
[6] = galactose survival enhancers in mitochondrial complex I cybrids – cell-based, galactose medium, ATP luminescence, primary screen (AID 1645843;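 active = z-score of at least 1.8 in each of two replicates, scored against plate mean and spread of sample wells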;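 note: positive z means more ATP and so rescue of galactose-driven cybrid death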); details: complex I mutant cybrid cells, 72 h, stronger effect = higher value
[7] = stronger effect = lower value, cell number ratio, induced over uninduced
[8] = measured here: relative caspase fold change +Dox/-Dox
[9] = measured here: total cells with miR-34 induction, stronger effect = lower value
[10] = measured here: total cells without miR-34 induction

Compound | period change [1] | inhibition [2] | fluorescence ratio (interference) [3] | fold change [4, 7] | fold change [4, 8] | cell count [4, 9] | cell count [4, 10] | outcome [5] | z-score [6]
CCCn1c(=O)c2c(ncn2C)n(CCC)c1=O | -0.02 h (inactive) | -3% (inactive) | 1.1 (inactive) | 1 (inactive) | 1.17 | 10000 | 9990 | inactive | 0.46 (inactive)
O=C1CCC(c2ccc(-n3ccnc3)cc2)=NN1 | -0.075 h (inactive) | -1% (inactive) | 1 (inactive) | 1.07 (inactive) | 0.666 | 10200 | 9510 | inactive | -0.165 (inactive)
CCCCCCCCCC(=O)NC(CN1CCOCC1)[C@H](O)c1ccccc1 (some centres undefined) | 0.05 h (inactive) | 2% (inactive) | 1 (inactive) | 0.995 (inactive) | 1.18 | 7040 | 7080 | inactive | -1.16 (inactive)
CCCC[C@@]1(C2CCCC2)Cc2cc(OCC(=O)O)c(Cl)c(Cl)c2C1=O | -0.06 h (inactive) | 0% (inactive) | 1 (inactive) | 0.958 (inactive) | 1.45 | 8870 | 9260 | inactive | 2.93 (active)
CC(=O)[C@H]1CCC2C3CC=C4C[C@@H](OS(=O)(=O)O)CC[C@]4(C)C3CC[C@@]21C (some centres undefined) | 0.02 h (inactive) | 1% (inactive) | 1 (inactive) | 0.987 (inactive) | 1.53 | 10100 | 10300 | inactive | 2.2 (active)
N[C@@H](Cc1ccc(O)c(I)c1)C(=O)O | 0.02 h (inactive) | -4% (inactive) | 0.9 (inactive) | 1.11 (inactive) | 0.663 | 11600 | 10400 | inactive | 0.59 (inactive)
NC(CCCP(=O)(O)O)C(=O)O (centres undefined) | 0.105 h (inactive) | -3% (inactive) | 1 (inactive) | 1.08 (inactive) | 1.92 | 10400 | 9550 | inactive | 0.21 (inactive)
N[C@H](C(=O)O)[C@H]1C[C@@H]1C(=O)O | 0.045 h (inactive) | 2% (inactive) | 1 (inactive) | 0.968 (inactive) | 1.24 | 9910 | 10200 | inactive | 0.225 (inactive)
C[N+](C)(C)CC=O | -0.2 h (inactive) | -5% (inactive) | 0.9 (inactive) | 1 (inactive) | 1.36 | 10200 | 10200 | inactive | 0.245 (inactive)
NCCCCCCCCCCN | 0 h (inactive) | 2% (inactive) | 1 (inactive) | 0.948 (inactive) | 1.23 | 10300 | 10900 | inactive | -0.23 (inactive)
NC(Cc1cccc(-c2ccccc2CP(=O)(O)O)c1)C(=O)O (centres undefined) | -0.07 h (inactive) | -5% (inactive) | 1 (inactive) | 0.998 (inactive) | 1.77 | 10900 | 11000 | inactive | 0.42 (inactive)
CNCC[C@H](Oc1ccc(C(F)(F)F)cc1)c1ccccc1 | 0.185 h (inactive) | -2% (inactive) | 1 (inactive) | 1.08 (inactive) | 0.944 | 7270 | 6730 | inactive | -0.925 (inactive)
C=C/C(C)=C/[C@@]1(C)SC(=O)C(C)=C1O | -0.02 h (inactive) | -4% (inactive) | 1 (inactive) | 1.05 (inactive) | 1.19 | 10800 | 10300 | inactive | 0.66 (inactive)
NC(=O)C(=O)O | 0.025 h (inactive) | -7% (inactive) | 0.9 (inactive) | 1.05 (inactive) | 1.23 | 10900 | 10300 | inactive | 0.585 (inactive)
Cc1nc(N=Nc2ccc(S(=O)(=O)O)cc2S(=O)(=O)O)c(COP(=O)(O)O)c(C=O)c1O | 0.055 h (inactive) | 0% (inactive) | 1 (inactive) | 0.994 (inactive) | 1.49 | 9390 | 9440 | inactive | 0.795 (inactive)
C#CCn1c(=O)c2c(ncn2C)n(C)c1=O | -0.07 h (inactive) | -1% (inactive) | 1 (inactive) | 0.971 (inactive) | 0.997 | 10100 | 10400 | inactive | 0.15 (inactive)
Nc1nc(Nc2ccccc2)nc2c1ncn2[C@@H]1O[C@H](CO)[C@H](O)C1O (some centres undefined) | -0.07 h (inactive) | -4% (inactive) | 1 (inactive) | 0.974 (inactive) | 1.23 | 9660 | 9910 | inactive | 0.02 (inactive)
CN1CCCC1CCOC(C)(c1ccccc1)c1ccc(Cl)cc1 (centres undefined) | 0.12 h (inactive) | -3% (inactive) | 1 (inactive) | 1.24 (inactive) | 1.31 | 4130 | 3330 | inactive | -1.51 (inactive)

Compound | period change [1] | inhibition [2] | fluorescence ratio (interference) [3] | fold change [4, 7] | fold change [4, 8] | cell count [4, 9] | cell count [4, 10] | outcome [5] | z-score [6]
Cc1cccc(C2CN(C)CCc3c2cc(O)c(O)c3Cl)c1 (centres undefined) | 0.11 h (inactive) | -4% (inactive) | 1 (inactive) | 0.998 (inactive) | 1.65 | 6330 | 6340 | inactive | -1.29 (inactive)
OC[C@H]1O[C@@H](n2cnc3c(NC4CCCCC4)ncnc32)[C@H](O)[C@@H]1O | 0.08 h (inactive) | -1% (inactive) | 1 (inactive) | 0.959 (inactive) | 1.25 | 9650 | 10100 | inactive | 0.865 (inactive)
CCC1(O)CC2CN(CCc3c([nH]c4ccccc34)[C@@](C(=O)OC)(c3cc4c(cc3OC)N(C)C3[C@]45CCN4CC=C[C@@](CC)([C@@H](OC(C)=O)[C@]3(O)C(=O)OC)[C@H]45)C2)C1 (some centres undefined) | 0.43 h (inactive) | -2% (inactive) | 1 (inactive) | 1.18 (inactive) | 0.644 | 1680 | 1430 | inactive | -1.17 (inactive)
COc1cccc(OC)c1OCCNCC1CSc2ccccc2O1 (centres undefined) | 0.065 h (inactive) | 0% (inactive) | 1 (inactive) | 1.03 (inactive) | 1.19 | 7530 | 7340 | inactive | -1.31 (inactive)
COc1cc(CC(=O)O)ccc1O | 0.03 h (inactive) | 1% (inactive) | 1 (inactive) | 1.05 (inactive) | 0.734 | 10100 | 9570 | inactive | 0.08 (inactive)
Cn1ccnc1 | 0.39 h (inactive) | -2% (inactive) | 0.9 (inactive) | 1.1 (inactive) | 0.769 | 11100 | 10000 | inactive | 0.675 (inactive)
COc1cccc(C(=O)NCCN2CCN(c3ccc(Cl)cc3)CC2)c1 | -0.035 h (inactive) | 0% (inactive) | 1 (inactive) | 1.02 (inactive) | 1.92 | 9900 | 9720 | inactive | -0.845 (inactive)
N[C@@H](CCCC(=O)O)C(=O)O | 0.11 h (inactive) | -1% (inactive) | 0.9 (inactive) | 1.05 (inactive) | 0.58 | 10400 | 9930 | inactive | 0.595 (inactive)
N#C/C(=C\c1ccc(O)c(O)c1)C(=O)NCCc1ccccc1 | -0.04 h (inactive) | 2% (inactive) | 0.9 (inactive) | 1.09 (inactive) | 0.996 | 7900 | 7250 | inactive | -1.06 (inactive)
Nc1ccc(N2C(=O)c3ccccc3C2=O)c(Cl)c1 | 0.15 h (inactive) | 0% (inactive) | 1 (inactive) | 0.973 (inactive) | 1.66 | 10200 | 10500 | inactive | 0.45 (inactive)
CCCCCCCCCC[Si](C)(C)CCC(=O)NC(Cc1ccc(C)cc1)c1ccccc1 (centres undefined) | 0.12 h (inactive) | -1% (inactive) | 1 (inactive) | 1.02 (inactive) | 2.15 | 10100 | 9990 | inactive | -0.33 (inactive)
NC(C(=O)N[C@@H]1C(=O)N2C(C(=O)O)=C(Cl)CS[C@H]12)c1ccccc1 (some centres undefined) | 0.03 h (inactive) | 0% (inactive) | 1 (inactive) | 1.02 (inactive) | 2.15 | 10500 | 10300 | inactive | 0.38 (inactive)
O=C(O)CCC(C(=O)O)N1C(=O)c2ccccc2C1=O (centres undefined) | -0.075 h (inactive) | -4% (inactive) | 1 (inactive) | 1.05 (inactive) | 0.915 | 10300 | 9760 | inactive | 0.255 (inactive)
COc1ccccc1CNCCCCCCNCCCCCCCCNCCCCCCNCc1ccccc1OC | 0.295 h (inactive) | 11% (inactive) | 1 (inactive) | 1.1 (inactive) | 0.839 | 8650 | 7890 | inactive | -1.19 (inactive)
Nc1c(S(=O)(=O)O)cc(Nc2ccc(Nc3nc(Cl)nc(Nc4ccc(S(=O)(=O)O)cc4)n3)c(S(=O)(=O)O)c2)c2c1C(=O)c1ccccc1C2=O | 0.105 h (inactive) | 86% (active) | 0.7 (active) | 1.07 (inactive) | 0.889 | 9580 | 8990 | inactive | 4.81 (active)
CN1CCc2cc(NC(=O)Nc3cccnc3)ccc21 | 0.02 h (inactive) | -2% (inactive) | 1 (inactive) | 1.02 (inactive) | 2.86 | 10800 | 10700 | inactive | 1.34 (inactive)
NC1CCN(O)C1=O (centres undefined) | 0.11 h (inactive) | 0% (inactive) | 1 (inactive) | 0.997 (inactive) | 1.98 | 10200 | 10200 | inactive | 0.075 (inactive)
O=c1ccn([C@@H]2O[C@H](COP(=O)(O)OP(=O)(O)O)[C@@H](O)[C@H]2O)c(=O)[nH]1 | 0.165 h (inactive) | -1% (inactive) | 1 (inactive) | 0.992 (inactive) | 1.43 | 9420 | 9500 | inactive | 0.745 (inactive)
